Compound activity (PubChem)
BRCA1 expr up – qHTS Assay to Identify Small Molecule Activators of BRCA1 Expression; Potency, µM (titrated, usually from 46.1 µM), inactives show top-dose activation, usual class: activators; MCF7-BRCA1-FFLuc reporter, luminescence, 48 h; response scale: scaled: vehicle 0%, 10 µM genistein 100%; 380,000 tested, 1.1% active; further: potency means the concentration at half of the fitted maximal effect; nearly all actives have a fitted effect of over 80% in size
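MCF7-BRCA1-FFLuc, 2000 cells/well; 2 h attach, 37 °C/5% CO2; compound 48 h; luciferase substrate 15 min; luminescence end-point. Norm. to genistein 10 microM max activation and DMSO; concentration-response curves fitted.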
PINK1 expr mod – A Quantitative High throughput Screen to Identify Chemical Modulators of PINK1 Expression; PINK1 immunofluorescence, high-content cytometry, 24 h; Potency, µM (doses to about 76.6 µM), inactives show at the highest dose activation (PINK1 increase), most hits filed as activators; 410,000 tested, 0.2% active; AID 624263, 2012; active means well fitted activation curve with a large enough effect; inconclusive means small, poorly fitted or top-dose-only effect; cell line not stated here; further: potency means the concentration at half of the fitted maximal effect; % of control where 0% means no effect; nearly all actives have a fitted effect of over 65% in size
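Stable cell line treated 24 h with compounds at 5 concentrations (CCCP controls), then fixed and immunostained for PINK1 plus nuclear and cell stains; PINK1 immunofluorescence quantified by laser-scanning microplate cytometry.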
Akt phos inh – HTS Assay for Inhibitors of Akt Phophorylation: Primary Screen. Neuro2A IGF-stimulated pAkt S473 HTRF, 20 min; stronger effect = lower value. activity change, % for hits at 50 µM. 360,000 tested, 0.32% active; in the data active means activity change below about -80%; inconclusive means mostly about -51% to -80%; further: on the % scale 0 is the no-effect control and ±100 the full control effect
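Neuro2A cells (4,500/well, DMEM with 0.5% FBS) were treated with compound at a single 50 µM final concentration, stimulated with 6 nM IGF for 20 min at 37 °C, and lysed. Phospho-Akt Ser473 was read by HTRF as 665/615 ratio ×10^4.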
TCR act – Activators of T cell receptors: qHTS campaign; primary human leukocytes, anti-CD3, IL-2 HTRF, 48 h; Potency, µM (titrated, usually from 9.22 µM), without a hit: top-dose activation of IL-2 secretion, most hits filed as activators; 330,000 tested, under 10 active; further: % of control where 0% means no effect
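48 hr co-incubation of compounds, a-CD3 beads and primary human leukocytes; IL-2 quantified homogeneously by HTRF with anti-IL-2 K and d2 conjugates.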
The depositor's hits bear a star; i = inactive; ? = inconclusive; . = no result shown; [ ] = dose if it differs, or a comment. A selection: hits, their analogues and other compounds. The true share with any hit is near 1.5%. Unless noted, the call rests on the fitted dose curve; in most records, active means well fitted curve in the direction sought with a large enough effect; inconclusive means small, poorly fitted or top-dose-only effect, or another doubt; inactive means no such curve, though single readings can be large; an effect the other way counts as inactive or inconclusive.

SMILES	BRCA1 expr up	PINK1 expr mod	Akt phos inh	TCR act
O=C1CCN(Cc2ccccc2)CCN1CCSc1ccccc1	8.9µM*	0%	i	3%
Cc1ccc(CNc2ccc3c(c2)ncn3C(C)C)cc1	5µM*	2%	i	-8%
C1=Nc2ccccc2/C1=C/c1ccccc1	-5%	2%	.	.
Cc1ccc(NC(=S)NC(=O)C2CCCC2)cc1C	?	14%	i	1%
CNC(=O)c1c(Cl)cnn1-c1ccc(C)cc1	6.3µM*	3%	i	2%
O=C(COc1ccc2c(c1)OCO2)Nc1nccs1	3.2µM*	3%	i	-1%
COCC(C)NC(=O)c1cccc(Cl)c1 (centres undefined)	-16%	0%	-114%*	-3%
COc1ccc(-c2nc3sc(CCNC(=O)c4cc(OC)c(OC)c(OC)c4)c(C)n3n2)cc1	7.9µM*	0%	.	.
N#Cc1ccccc1OCC(=O)NC(N)=O	9%	0%	-111%*	-1%
Cc1ccc(N/C=C2/Sc3ccccc3NC2=O)cc1	?	40µM*	i	4%
CN(C)c1ccc(C2=Cc3ccccc3C2)cc1	-59%	1%	.	.
COc1ccc(N/C=C2/Sc3ccccc3NC2=O)cc1	?	4%	i	-2%
COc1cc(O)cc(/C=C/c2ccccc2)c1	?	3%	i	5%
COc1cc2nc(N3CCCCC3)nc(NC3CCN(C)CC3)c2cc1OC	-51%	-1%	.	.
O=C(OCC(=O)N1CCOCC1)c1ccc2ccccc2c1O	3.2µM*	0%	i	1%
CC(=O)c1cccc(OCc2cc(C(=O)N(C)CCc3cnn(C)c3)no2)c1	46%	0%	i	1%
O=[N+]([O-])c1ccc(N2CCc3ccccc3C2)nc1	11µM*	-2%	i	.
Cc1ccc(-n2c(C)cc(/C=N/Nc3ccc([N+](=O)[O-])cn3)c2C)cc1	59%	10%	i	-3%
COc1ccc(-n2nc(C(=O)NCC(=O)N3CCN(c4ccccc4F)CC3)c3ccccc3c2=O)cc1OC	8.9µM*	2%	i	1%
CCc1ccc(N2C(=O)CC(c3cc(OC)ccc3OC)C3=C2COC3=O)cc1 (centres undefined)	7%	-3%	.	.
COc1ccc(/C=N/Nc2ncc(Br)cn2)c(OC)c1	10µM*	8%	i	0%
CN(C)c1ccc(C(=O)Oc2cc(O/N=[N+](\[O-])N(C)C)c([N+](=O)[O-])cc2[N+](=O)[O-])cc1	?	-1%	.	.
O=C(NCc1cccs1)c1cc(-c2ccccc2)on1	5µM*	2%[38.3 µM]	i	-2%
Cn1nnc(-c2ccc(OCc3ccccc3F)cc2)n1	?	5%	i	4%
Cc1ncc2c(c1CNC(=O)c1ccc3c(c1)OCO3)CCN(C(=O)c1coc3c1C(=O)CCC3)C2	.	0%	.	.
SMILES	BRCA1 expr up	PINK1 expr mod	Akt phos inh	TCR act
COC(=O)c1ccc(NC(=O)Nc2ccc(F)cc2F)cc1	3.2µM*	3%	i	1%
COc1ccc(-c2nc3sc(CCNC(=O)Cc4ccccc4)c(C)n3n2)cc1	.	1%	.	.
COC(=O)C1C(=O)c2c([nH]c(C(=O)OC3CCCCC3)c2C)CC1C (centres undefined)	5µM*	7%	i	3%[46.1 µM]
CNc1cncc(-c2cccc(OC)c2F)n1	11µM*	-1%	i	.
O=C(N[C@@H](Cc1ccccc1)C(=O)NC1CCCCCC1)c1ccco1	11µM*	3%[38.3 µM]	i	4%
O=C(c1ccccc1Br)N1CCCC(c2nc(-c3cccs3)no2)C1 (centres undefined)	39%	3%	i	5%
CC(=O)Nc1ccc(C(=O)CSc2ncn(-c3ccccc3)n2)cc1	75%	0%	-120%*	1%
COc1ccc(C(=O)c2ccc(OC)cc2O)c(O)c1	10µM*	2%	i	2%
Cc1noc(C)c1C(=O)Nc1sc(C)c(-c2ccccc2)c1C#N	-32%	28µM*	i	4%
CCCCn1cc(C(=O)c2cc(Br)ccc2O)cc(C#N)c1=O	-44%	18µM*	i	3%
CC1=C(C(=O)Nc2ccccc2)C(c2cccs2)n2nnnc2N1 (centres undefined)	0%	29%[38.3 µM]	-96%*	.
CCOC(=O)c1[nH]c2ccc(OC)cc2c1C	27%	-2%	i	3%
CC(C)(C)NC(=O)COc1ccccc1C#N	0%	1%	i	-1%
COCC(=O)N1CCC[C@@]2(CCN(c3ccccn3)C2)C1	.	-1%	.	.
O=C(Nc1ccn(Cc2ccc(Cl)cc2)n1)c1ccccc1	7.9µM*	-1%	i	.
CC(=O)NCCNC(=O)CCCc1nnc2n(CCC(C)C)c(=O)c3sccc3n12	.	3%	.	.
CCOc1ccccc1CNC(=O)c1nc(-c2ccc(Cl)cc2)n2c1CCCCC2	.	0%	.	.
CCOC(=O)C1=C(C)NC2=C(C(=O)C(C(=O)OCC)C(c3ccc(OC)cc3)C2)C1c1ccccn1 (centres undefined)	-13%	2%	-108%*	3%
CCOC(=O)c1cnc(SCC(=O)c2ccc(C)cc2)nc1N	-18%	3%	i	7%[46.1 µM]
Cc1cc(C)n(CC(O)COc2ccc(Cl)cc2Cl)n1 (centres undefined)	11µM*	0%	i	8%
COc1ccc(NC(=O)CSc2nnc(C3CCCCC3)o2)c(OC)c1	2%	8%	i	6%
CCCCC(=O)Nc1nnc(C)s1	-105%	1%	i	6%
Cc1ccc(OCc2ccc(C(=O)NCC3CCCO3)cc2)cc1 (centres undefined)	23%	-1%	i	12%
O=S(=O)(c1ccc(Oc2ccc(Br)cc2)cc1)N1CCOCC1	-25%	8%	-113%*	-3%
COc1ccc(/C=C/c2sc3ccccc3[n+]2CCCCI)cc1OC	?	0%	.	.
SMILES	BRCA1 expr up	PINK1 expr mod	Akt phos inh	TCR act
O=C(Nc1cccc(C(=O)O)c1)/C(=C\c1ccc2c(c1)OCO2)NC(=O)c1ccc(Br)o1	8.9µM*	-1%	i	-2%
COc1ccccc1N1CCN(C(=O)c2cc3c(=O)n(Cc4cccnc4)ccc3nc2C)CC1	.	-1%	.	.
COc1ccc2cc(C3=CC(=O)CC(C)(C)C3=O)ccc2c1	13µM*	1%	i	.
CCOC(=O)C1=C(C)NC2=C(C(=O)C(C(=O)OCC)C(c3cccc(OC)c3)C2)C1c1ccccn1 (centres undefined)	-32%	-1%	i	5%
Fc1ccc(CCNC(=S)Nc2ccc(F)c(Cl)c2)cc1	-58%	14µM*	i	7%
O=C(N/N=C/c1ccc(O)cc1)c1cc[n+](Cc2ccccc2)cc1	-4%	2%	i	-6%[46.1 µM]
CN(C)CC(C)(O)c1ccc2c(c1)CN(C(=O)c1ccc(-n3cccn3)cc1)CCO2 (centres undefined)	.	-1%	.	.
